# Test results as given in the supplement of paper PMC12282887.
# ± gives the standard deviation of the averaged measurements.
# Legend:
# Experiment in all cases: promoter activity interaction Z-score (Lux/OD deviation from empty-vector control); higher = stronger promoter induction by the compound
# [1] = system: E. coli BW25113 acrABp lux reporter
# Procedure, shortened: (§1)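 Wild-type E. coli BW25113 and three single-gene deletion strains, each carrying a low-copy luxCDABE promoter reporter, were grown at 37°C in 40 µl LB Lennox per well of a 384-well plate. Every compound was applied at four 1:2 dilutions in biological duplicates, and OD600 and luminescence were read every 30 min for 12 h. Integration covered 0–8 h for wild type and 1–9 h for deletion strains, and wells under 10% of the median growth value were removed. Scores are Z-transformed residuals of growth-normalised luminescence fitted against a control.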
# [2] = system: E. coli BW25113 marRABp lux reporter
# Procedure, shortened: as §1
# [3] = system: E. coli BW25113 micFp lux reporter
# Procedure, shortened: as §1
# [4] = system: E. coli BW25113 ompFp lux reporter
# Procedure, shortened: as §1
# [5] = system: E. coli BW25113 robp lux reporter
# Procedure, shortened: as §1
# [6] = system: E. coli BW25113 soxSp lux reporter
# Procedure, shortened: as §1
# [7] = system: E. coli BW25113 tolCp lux reporter
# Procedure, shortened: as §1
# [8] = 19.7 µg/ml, genetic background: wild type
# [9] = 19.7 µg/ml, genetic background: ΔmarA
# [10] = 19.7 µg/ml, genetic background: Δrob
# [11] = 19.7 µg/ml, genetic background: ΔsoxS
# [12] = 39.3 µg/ml, genetic background: wild type
# [13] = 39.3 µg/ml, genetic background: ΔmarA
# [14] = 39.3 µg/ml, genetic background: Δrob
# [15] = 39.3 µg/ml, genetic background: ΔsoxS
# [16] = 78.6 µg/ml, genetic background: wild type
# [17] = 78.6 µg/ml, genetic background: ΔmarA
# [18] = 78.6 µg/ml, genetic background: Δrob
# [19] = 78.6 µg/ml, genetic background: ΔsoxS
# [20] = 157.2 µg/ml, genetic background: wild type
# [21] = 157.2 µg/ml, genetic background: ΔmarA
# [22] = 157.2 µg/ml, genetic background: Δrob
# [23] = 157.2 µg/ml, genetic background: ΔsoxS
smiles,measurement,setting,value
CC(=O)[C@H]1CC[C@H]2[C@@H]3CCC4=CC(=O)CC[C@]4(C)[C@H]3CC[C@]12C [Progesterone],promoter activity interaction Z-score,[1]; [8],-0.247 ± 0.13
same,promoter activity interaction Z-score,[1]; [9],-0.405 ± 0.19
same,promoter activity interaction Z-score,[1]; [10],-0.0328 ± 0.098
same,promoter activity interaction Z-score,[1]; [11],-0.282 ± 0.25
same,promoter activity interaction Z-score,[1]; [12],-0.262 ± 0.14
same,promoter activity interaction Z-score,[1]; [13],-0.838 ± 0.1
same,promoter activity interaction Z-score,[1]; [14],-0.217 ± 0.17
same,promoter activity interaction Z-score,[1]; [15],-0.38 ± 0.34
same,promoter activity interaction Z-score,[1]; [16],0.00448 ± 0.24
same,promoter activity interaction Z-score,[1]; [17],-0.886 ± 0.13
same,promoter activity interaction Z-score,[1]; [18],-0.151 ± 0.044
same,promoter activity interaction Z-score,[1]; [19],-0.0393 ± 0.056
same,promoter activity interaction Z-score,[1]; [20],-0.214 ± 0.34
same,promoter activity interaction Z-score,[1]; [21],0.269 ± 0.11
same,promoter activity interaction Z-score,[1]; [22],0.191 ± 0.14
same,promoter activity interaction Z-score,[1]; [23],-0.315 ± 1
same,promoter activity interaction Z-score,[2]; [8],-0.0683 ± 0.075
same,promoter activity interaction Z-score,[2]; [9],0.0187 ± 0.17
same,promoter activity interaction Z-score,[2]; [10],-0.191 ± 0.093
same,promoter activity interaction Z-score,[2]; [11],0.0521 ± 0.092
same,promoter activity interaction Z-score,[2]; [12],-0.275 ± 0.28
same,promoter activity interaction Z-score,[2]; [13],-0.0815 ± 0.0053
same,promoter activity interaction Z-score,[2]; [14],-0.249 ± 0.035
same,promoter activity interaction Z-score,[2]; [15],-0.155 ± 0.11
same,promoter activity interaction Z-score,[2]; [16],-0.102 ± 0.22
same,promoter activity interaction Z-score,[2]; [17],-0.0516 ± 0.038
same,promoter activity interaction Z-score,[2]; [18],-0.252 ± 0.24
same,promoter activity interaction Z-score,[2]; [19],-0.3 ± 0.093
same,promoter activity interaction Z-score,[2]; [20],-0.0485 ± 0.46
same,promoter activity interaction Z-score,[2]; [21],0.0739 ± 0.13
same,promoter activity interaction Z-score,[2]; [22],-0.505 ± 0.15
same,promoter activity interaction Z-score,[2]; [23],-0.178 ± 0.15
same,promoter activity interaction Z-score,[3]; [8],-0.103 ± 0.25
same,promoter activity interaction Z-score,[3]; [9],0.119 ± 0.028
same,promoter activity interaction Z-score,[3]; [10],0.0776 ± 0.12
same,promoter activity interaction Z-score,[3]; [11],0.434 ± 0.5
same,promoter activity interaction Z-score,[3]; [12],-0.0976 ± 0.35
same,promoter activity interaction Z-score,[3]; [13],0.123 ± 0.056
same,promoter activity interaction Z-score,[3]; [14],0.0868 ± 0.01
same,promoter activity interaction Z-score,[3]; [15],0.176 ± 0.29
same,promoter activity interaction Z-score,[3]; [16],-0.119 ± 0.33
same,promoter activity interaction Z-score,[3]; [17],0.21 ± 0.0092
same,promoter activity interaction Z-score,[3]; [18],-0.0152 ± 0.13
same,promoter activity interaction Z-score,[3]; [19],0.432 ± 0.42
same,promoter activity interaction Z-score,[3]; [20],-0.0937 ± 0.11
same,promoter activity interaction Z-score,[3]; [21],0.211 ± 0.14
same,promoter activity interaction Z-score,[3]; [22],-0.0152 ± 0.04
same,promoter activity interaction Z-score,[3]; [23],0.0431 ± 0.32
same,promoter activity interaction Z-score,[4]; [8],-0.534 ± 0.033
same,promoter activity interaction Z-score,[4]; [9],-0.169 ± 0.36
same,promoter activity interaction Z-score,[4]; [10],-0.0375 ± 0.16
same,promoter activity interaction Z-score,[4]; [11],-0.19 ± 0.42
same,promoter activity interaction Z-score,[4]; [12],-0.381 ± 0.1
same,promoter activity interaction Z-score,[4]; [13],-0.611 ± 0.036
same,promoter activity interaction Z-score,[4]; [14],0.0341 ± 0.39
same,promoter activity interaction Z-score,[4]; [15],-0.905 ± 0.22
same,promoter activity interaction Z-score,[4]; [16],-0.604 ± 0.2
same,promoter activity interaction Z-score,[4]; [17],-0.705 ± 0.19
same,promoter activity interaction Z-score,[4]; [18],-0.397 ± 0.063
same,promoter activity interaction Z-score,[4]; [19],-0.681 ± 0.46
same,promoter activity interaction Z-score,[4]; [20],-0.672 ± 0.32
same,promoter activity interaction Z-score,[4]; [21],-0.651 ± 0.19
same,promoter activity interaction Z-score,[4]; [22],-1.43 ± 0.17
same,promoter activity interaction Z-score,[4]; [23],-1.51 ± 0.4
same,promoter activity interaction Z-score,[5]; [8],0.215 ± 0.46
same,promoter activity interaction Z-score,[5]; [9],-0.134 ± 0.11
same,promoter activity interaction Z-score,[5]; [10],0.137 ± 0.78
same,promoter activity interaction Z-score,[5]; [11],0.0784 ± 0.35
same,promoter activity interaction Z-score,[5]; [12],-0.384 ± 0.091
same,promoter activity interaction Z-score,[5]; [13],-0.498 ± 0.18
same,promoter activity interaction Z-score,[5]; [14],-0.00268 ± 0.38
same,promoter activity interaction Z-score,[5]; [15],-0.408 ± 1.2
same,promoter activity interaction Z-score,[5]; [16],0.0849 ± 0.14
same,promoter activity interaction Z-score,[5]; [17],-0.366 ± 0.29
same,promoter activity interaction Z-score,[5]; [18],-0.234 ± 0.65
same,promoter activity interaction Z-score,[5]; [19],-0.171 ± 0.34
same,promoter activity interaction Z-score,[5]; [20],-0.26 ± 0.16
same,promoter activity interaction Z-score,[5]; [21],-0.185 ± 0.13
same,promoter activity interaction Z-score,[5]; [22],-0.798 ± 0.68
same,promoter activity interaction Z-score,[5]; [23],-1.05 ± 0.11
same,promoter activity interaction Z-score,[6]; [8],-0.199 ± 0.29
same,promoter activity interaction Z-score,[6]; [9],-0.22 ± 0.01
same,promoter activity interaction Z-score,[6]; [10],0.0249 ± 0.041
same,promoter activity interaction Z-score,[6]; [11],-0.00845 ± 0.063
same,promoter activity interaction Z-score,[6]; [12],-0.25 ± 0.099
same,promoter activity interaction Z-score,[6]; [13],-0.192 ± 0.018
same,promoter activity interaction Z-score,[6]; [14],-0.155 ± 0.04
same,promoter activity interaction Z-score,[6]; [15],-0.315 ± 0.23
same,promoter activity interaction Z-score,[6]; [16],-0.226 ± 0.1
same,promoter activity interaction Z-score,[6]; [17],-0.147 ± 0.072
same,promoter activity interaction Z-score,[6]; [18],-0.0586 ± 0.098
same,promoter activity interaction Z-score,[6]; [19],-0.236 ± 0.25
same,promoter activity interaction Z-score,[6]; [20],-0.226 ± 0.079
same,promoter activity interaction Z-score,[6]; [21],-0.186 ± 0.028
same,promoter activity interaction Z-score,[6]; [22],-0.48 ± 0.037
same,promoter activity interaction Z-score,[6]; [23],-0.776 ± 0.47
same,promoter activity interaction Z-score,[7]; [8],-0.462 ± 1.4
same,promoter activity interaction Z-score,[7]; [9],0.741 ± 0.62
same,promoter activity interaction Z-score,[7]; [10],-0.127 ± 0.85
same,promoter activity interaction Z-score,[7]; [11],-0.377 ± 0.42
same,promoter activity interaction Z-score,[7]; [12],0.606 ± 1
same,promoter activity interaction Z-score,[7]; [13],0.0914 ± 0.43
same,promoter activity interaction Z-score,[7]; [14],0.494 ± 1
same,promoter activity interaction Z-score,[7]; [15],-1.65 ± 1.1
same,promoter activity interaction Z-score,[7]; [16],-0.308 ± 0.37
same,promoter activity interaction Z-score,[7]; [17],0.451 ± 1.3
same,promoter activity interaction Z-score,[7]; [18],0.161 ± 0.71
same,promoter activity interaction Z-score,[7]; [19],0.0688 ± 1.3
same,promoter activity interaction Z-score,[7]; [20],-0.227 ± 0.23
same,promoter activity interaction Z-score,[7]; [21],0.167 ± 0.12
same,promoter activity interaction Z-score,[7]; [22],-0.116 ± 0.74
same,promoter activity interaction Z-score,[7]; [23],0.764 ± 1
